Test results published in PubChem BioAssay (NCATS).
Values joined by “and” are separate entries in the source; they are usually repeats but may differ in a detail not shown here. Identical values can stand only once. Records with an inconclusive call do not appear. Where a call stands in place of a potency, no number is given. Active and inactive are the calls of the source. Unless noted, calls come from the whole dose curve; as a rule, active = well fitted curve in the direction sought with a large enough effect; inconclusive = small, poorly fitted or top-dose-only effect, or another doubt; inactive = no such curve, though single readings can be large; an effect the other way counts as inactive or inconclusive.

What was measured:
[1] = Cell Viability - MRC5 (AID 434; calls by dose curve;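 note: potency is the fitted concentration of half-maximal effect; cells exposed to compound for 40 hours at 37 °C; potency reflects cytotoxicity seen as loss of intracellular ATP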); details: MRC5 lung fibroblast viability, qHTS
In short: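 AC50 values come from Hill-equation fits of intracellular ATP loss, measured by CellTiter-Glo luminescence. Normal lung fibroblasts (MRC5) had 40 hr compound treatment at 37 C, normalized between DMSO and 100 uM tamoxifen.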

[2] = Cell Viability - NIH 3T3 (AID 541); details: NIH 3T3 cell viability, qHTS; activity change, negative = cytotoxicity: at 92.2 µM (top of the series);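 note: cells exposed to compound for 40 hours; nearly all actives have a fitted effect of over 25% in size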
In short: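 Intracellular ATP (CellTiter-Glo luminescence, 20 min at room temperature) measured after 40 hr compound exposure at 37 °C of 1000 NIH 3T3 mouse fibroblasts/well in complete medium; AC50 derived by Hill-equation modelling of qHTS concentration-response curves.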

[3] = Cellular Toxicity (caspase-3) HepG2 (AID 654);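 note: cells exposed to compound for 16 hours before reading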
In short: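 Caspase 3/7 activation is measured as a luminescence increase (aminoluciferin substrate) after 16 h compound exposure of human hepatocarcinoma HepG2 cells. AC50 values are Hill fits, scaled between DMSO baseline and 100 uM tamoxifen stimulation.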

[4] = Cellular Toxicity (caspase-3) BJ (AID 658); details: Potency: caspase-3 activation;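 note: cells exposed to compound for 16 hours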
In short: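 Caspase-Glo 3/7 luminescence, read 1 hr after reagent at room temperature, in normal BJ fibroblasts exposed 16 hours at 37 °C. AC50 values from Hill-equation concentration-response, scaled between DMSO basal and 10 uM staurosporine as 100%.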

[5] = biological target: Cytochrome P450 3A4 (Homo sapiens) (UniProt P08684); experiment: qHTS Assay for Inhibitors and Substrates of Cytochrome P450 3A4 (AID 884); note: nearly all actives have a fitted effect of over 50% in size
In short: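 Luminescent readout of luciferin produced by CYP3A4 (20 nM) dealkylation of Luciferin-PPXE, 25 uM (its KM). NADPH-driven reaction ran 60 min at RT after 10 min compound preincubation; data scaled to 57 uM ketoconazole as 100% inhibition.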

[6] = biological target: Estrogen receptor (Homo sapiens) (UniProt P03372); experiment: qHTS assay for small molecule antagonists of estrogen receptor alpha signaling (AID 588513; active = well fitted curve in the direction sought with a large enough effect in the signal ratio, with a control signal flat, not every such curve was filed as active; the % refers to the signal ratio)
In short: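 ER-alpha-UAS-bla GripTite HEK 293 cells in 2% charcoal/dextran-treated FBS medium; compounds titrated (1:2, duplicate), then stimulated with 0.5 nM 17-beta-estradiol for 18 h at 37C. CCF4 beta-lactamase fluorescence; Hill-fit IC50 and efficacy.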

[7] = qHTS assay for small molecule activators of the nuclear factor-kappa B (NF-kB) signaling pathway (AID 651749; active = well fitted activation curve with a large enough effect in the signal ratio; the % refers to the signal ratio); details: NF-kB-bla ME-180 cells, beta-lactamase FRET ratio, 16 h; stronger effect = higher value
In short: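 Activation measured after 16 hr compound treatment at 37C, 5% CO2, of 2,000 ME-180 cells/well stably expressing an NF-kB response element–driven beta-lactamase reporter, via FRET-disruption fluorescence.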

[8] = biological target: Nuclear receptor ROR-gamma (Homo sapiens) (UniProt P51449); experiment: qHTS assay for small molecule antagonists of the retinoid-related orphan receptor gamma (ROR-gamma) signaling pathway (AID 651802); note: nearly all actives have a fitted effect of over 60% in size; note: potency is the fitted concentration of half-maximal effect
In short: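 Luminescence (One-Glo, 30 min RT) measured 16 h after compound addition and doxycycline induction at 37C. Reporter: RORE-luciferase under TET-inducible ROR-gamma in CHO cells.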

[9] = qHTS assay for cell viability of HEK293 cells (AID 743288); details: ATP luminescence (CellTiter-Glo), 18 h; max response: stronger effect = lower value; note: nearly all actives have a fitted effect of over 50% in size
In short: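 Steps: plate 2,000 parental HEK293 cells per well; incubate ≥5 h, 37 C; add compounds in DMSO; incubate 18 h, 37 C; add CellTiter-Glo; wait 30 min at room temperature; read luminescence.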

[10] = Cellular Toxicity (caspase-3) Hek293 (AID 664); details: HEK293 caspase-3 activation, DMSO = 0%, 100 µM tamoxifen = 100%; at 92.2 µM (top of the series);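 note: cells exposed to compound for 16 h at 37 °C before readout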
In short: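 Concentration-response qHTS: caspase 3/7 activation measured by luminescent aminoluciferin substrate cleavage after 16 h compound exposure of Hek 293 cells. AC50 from Hill equation, with DMSO as basal and 100 uM tamoxifen as 100%.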

[11] = MultiTox-Fluor Cytotoxicity Assay - LYMP1-003 - Live Cells (AID 962);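 note: cells exposed to compound for 16 hours at 37 °C; cytotoxic hits lower the live-cell protease signal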
In short: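 Live-cell protease activity (GF-AFC substrate, 405/510 nm, 60 min at room temperature) after 16 h, 37 C compound exposure of human lymphoblastoid LYMP1-003 cells; concentration-response fitted to the Hill equation for AC50.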

[12] = qHTS assay for small molecule agonists of the antioxidant response element (ARE) signaling pathway (AID 651741; active = well fitted activation curve with a large enough effect in the signal ratio; the % refers to the signal ratio; note: potency is the fitted concentration of half-maximal effect)
In short: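 Beta-lactamase reporter under ARE control in HepG2 cells, 2,000 per well, was induced by 16 h compound treatment at 37 C. Read-out was fluorescence from LiveBLAzer B/G FRET substrate after 2 h at room temperature.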

[13] = qHTS assay for small molecule activators of the human pregnane X receptor (PXR) signaling pathway (AID 720659; call rule not given here)
[14] = Cellular Toxicity (caspase-3) H-4-II-E (AID 663); details: Potency: caspase-3 activation;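 note: cells exposed to compound for 16 hr before readout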
In short: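 Caspase 3/7 activation measured by luminescent aminoluciferin substrate cleavage after 16 hr compound treatment of H-4-II-E cells in complete medium. Increase normalized between DMSO (basal) and 100 uM tamoxifen (100%); Hill-equation AC50 from concentration-response.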

[15] = Cell Viability - LYMP2-015 (AID 971); note: nearly all actives have a fitted effect of over 55% in size
In short: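 Cytotoxicity readout: decrease in intracellular ATP (CellTiter-Glo luminescence) in 2500 LYMP2-015 lymphoblastoid cells/well after 24 h compound exposure at 37 C. Concentration-response data fitted with the standard Hill equation to give AC50.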

[16] = qHTS assay for small molecule antagonists of peroxisome proliferator-activated receptor delta signaling (AID 588535; active = well fitted inhibition curve with a large enough effect in the signal ratio, with a control signal flat, not every such curve was filed as active; the % refers to the signal ratio;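 for max response: cells co-treated with a PPAR-delta agonist as stimulator during compound exposure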); details: HEK293T PPARd-UAS-bla, beta-lactamase FRET ratio, 18 h; 460 nm channel
In short: (§1)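 Titrations were run on PPAR-delta-UAS-bla HEK293T cells in charcoal/dextran-stripped serum, incubated 18 h at 37 C. CCF4 fluorescence (460/530 nm) after 2 h RT; Hill equation yields IC50 and maximal response.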

[17] = biological target: Peroxisome proliferator-activated receptor delta (Homo sapiens) (UniProt Q03181); experiment: as above
In short: as §1

[18] = biological target: Peroxisome proliferator-activated receptor gamma (Homo sapiens) (UniProt P37231); experiment: qHTS assay for small molecule agonists of peroxisome proliferator-activated receptor gamma signaling (AID 588536; active = well fitted curve in the direction sought with a large enough effect in the signal ratio, with a control signal flat, not every such curve was filed as active; the % refers to the signal ratio)
In short: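 Beta-lactamase reporter read-out: CCF4 fluorescence (ex 405, em 460/530 nm) after 2 h at RT. HEK293 GeneBLAzer cells were treated for 16 h at 37 C. Hill fits gave EC50 and efficacy versus 2 uM rosiglitazone (100%) and DMSO (0%).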

[19] = qHTS assay for small molecule antagonists of the retinoid-related orphan receptor gamma (ROR-gamma) signaling pathway - cell viability counter screen (AID 720652; active = well fitted curve in the direction sought with a large enough effect in the repeat runs; an effect the other way counts as inactive or inconclusive;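 note: CHO reporter cells with doxycycline-induced ROR-gamma expression; compound exposure lasted 16 hr before ATP read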)
In short: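 Cytotoxicity counter screen: intracellular ATP (CellTiter-Glo luminescence) measured in the doxycycline-induced CHO RORE-luciferase reporter line after 16 hr compound exposure at 37 C, 5% CO2.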

[20] = qHTS assay for small molecule agonists of the antioxidant response element (ARE) signaling pathway measured by Nrf2-dependant transcriptional activity - cell viability counter screen (AID 720653; active = well fitted curve in the direction sought with a large enough effect in the repeat runs; an effect the other way counts as inactive or inconclusive); details: ARE-bla HepG2 viability, CellTiter-Glo ATP luminescence, 16 h; max response: stronger effect = lower value
In short: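 Cytotoxicity counter screen: intracellular ATP quantified by CellTiter-Glo luminescence in the same ARE-bla HepG2 plates, after 16 h compound exposure and a 2 h beta-lactamase substrate step.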

Estrogen receptor (Homo sapiens), sequence (P03372 whole entry, looked up): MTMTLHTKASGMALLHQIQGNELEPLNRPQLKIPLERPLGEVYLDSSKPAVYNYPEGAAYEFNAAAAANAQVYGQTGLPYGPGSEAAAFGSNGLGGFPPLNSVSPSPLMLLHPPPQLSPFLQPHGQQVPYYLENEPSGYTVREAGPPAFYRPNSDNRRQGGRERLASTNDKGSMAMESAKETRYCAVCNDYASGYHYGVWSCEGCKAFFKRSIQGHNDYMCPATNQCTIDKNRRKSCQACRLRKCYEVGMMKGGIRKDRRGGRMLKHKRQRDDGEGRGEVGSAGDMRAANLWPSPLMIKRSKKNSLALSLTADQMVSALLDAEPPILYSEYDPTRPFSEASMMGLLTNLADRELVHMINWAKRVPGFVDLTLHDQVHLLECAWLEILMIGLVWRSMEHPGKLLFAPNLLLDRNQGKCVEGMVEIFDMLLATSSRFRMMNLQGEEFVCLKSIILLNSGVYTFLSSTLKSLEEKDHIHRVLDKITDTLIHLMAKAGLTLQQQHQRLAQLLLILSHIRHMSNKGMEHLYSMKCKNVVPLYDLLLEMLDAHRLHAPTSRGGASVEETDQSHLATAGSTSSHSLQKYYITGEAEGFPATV
Cytochrome P450 3A4 (Homo sapiens), sequence (P08684 whole entry, looked up): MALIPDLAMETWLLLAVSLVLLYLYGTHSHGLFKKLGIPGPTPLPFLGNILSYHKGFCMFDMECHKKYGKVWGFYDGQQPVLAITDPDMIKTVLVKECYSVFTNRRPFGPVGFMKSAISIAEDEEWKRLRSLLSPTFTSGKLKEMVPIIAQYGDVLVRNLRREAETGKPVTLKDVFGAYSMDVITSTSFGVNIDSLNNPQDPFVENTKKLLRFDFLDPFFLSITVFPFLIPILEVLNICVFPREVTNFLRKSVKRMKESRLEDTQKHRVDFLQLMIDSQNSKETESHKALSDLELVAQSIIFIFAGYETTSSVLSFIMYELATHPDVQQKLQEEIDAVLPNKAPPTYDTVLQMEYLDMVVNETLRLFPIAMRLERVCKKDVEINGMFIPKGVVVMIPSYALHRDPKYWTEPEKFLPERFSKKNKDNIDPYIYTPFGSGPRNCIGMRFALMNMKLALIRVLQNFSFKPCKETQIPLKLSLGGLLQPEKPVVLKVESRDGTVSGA
Peroxisome proliferator-activated receptor gamma (Homo sapiens), sequence (P37231 whole entry, looked up): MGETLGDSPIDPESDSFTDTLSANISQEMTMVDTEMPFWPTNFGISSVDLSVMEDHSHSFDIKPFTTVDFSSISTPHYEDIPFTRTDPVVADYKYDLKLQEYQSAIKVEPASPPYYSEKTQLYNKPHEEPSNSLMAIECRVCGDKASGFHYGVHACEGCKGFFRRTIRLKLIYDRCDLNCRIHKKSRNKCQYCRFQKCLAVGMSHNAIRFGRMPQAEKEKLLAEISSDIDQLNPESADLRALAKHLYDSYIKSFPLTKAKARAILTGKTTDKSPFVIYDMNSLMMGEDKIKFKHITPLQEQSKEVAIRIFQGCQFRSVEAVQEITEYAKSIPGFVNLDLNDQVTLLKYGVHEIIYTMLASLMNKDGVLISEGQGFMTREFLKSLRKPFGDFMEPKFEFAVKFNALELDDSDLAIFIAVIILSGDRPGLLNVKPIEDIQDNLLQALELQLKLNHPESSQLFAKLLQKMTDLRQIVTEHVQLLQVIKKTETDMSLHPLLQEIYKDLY
Nuclear receptor ROR-gamma (Homo sapiens), sequence (P51449 whole entry, looked up): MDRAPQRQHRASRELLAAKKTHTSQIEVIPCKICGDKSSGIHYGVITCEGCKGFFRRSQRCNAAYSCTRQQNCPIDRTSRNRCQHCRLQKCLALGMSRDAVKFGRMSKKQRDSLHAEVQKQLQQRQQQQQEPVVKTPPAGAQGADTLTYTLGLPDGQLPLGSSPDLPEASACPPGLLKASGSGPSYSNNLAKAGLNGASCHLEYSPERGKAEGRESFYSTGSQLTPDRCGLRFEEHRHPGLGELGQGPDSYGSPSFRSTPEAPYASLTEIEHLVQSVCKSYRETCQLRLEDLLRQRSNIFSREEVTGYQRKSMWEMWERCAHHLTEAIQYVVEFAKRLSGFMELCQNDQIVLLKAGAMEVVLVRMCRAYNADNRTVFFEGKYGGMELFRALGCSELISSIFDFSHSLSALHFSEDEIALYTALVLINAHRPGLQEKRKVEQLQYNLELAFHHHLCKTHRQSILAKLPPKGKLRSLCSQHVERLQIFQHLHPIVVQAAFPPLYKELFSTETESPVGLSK
Peroxisome proliferator-activated receptor delta (Homo sapiens), sequence (Q03181 whole entry, looked up): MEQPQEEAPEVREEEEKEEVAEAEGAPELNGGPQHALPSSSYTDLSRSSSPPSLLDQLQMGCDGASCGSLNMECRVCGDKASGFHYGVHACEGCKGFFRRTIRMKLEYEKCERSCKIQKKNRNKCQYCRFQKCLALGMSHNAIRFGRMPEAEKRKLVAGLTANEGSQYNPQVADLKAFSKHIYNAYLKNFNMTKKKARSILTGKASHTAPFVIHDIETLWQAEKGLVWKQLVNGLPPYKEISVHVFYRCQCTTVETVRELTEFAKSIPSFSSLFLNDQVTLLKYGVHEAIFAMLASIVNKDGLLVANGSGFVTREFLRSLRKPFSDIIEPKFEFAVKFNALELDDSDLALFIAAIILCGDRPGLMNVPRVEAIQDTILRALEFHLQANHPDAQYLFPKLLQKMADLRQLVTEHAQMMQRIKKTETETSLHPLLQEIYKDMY

SMILES: Clc1nc2ccccc2nc1Cl
- Potency [1]: > 92 µM (inactive)
- activity change, negative = cytotoxicity [2]: -143% (active)
- Potency [3]: inactive
- Potency [4]: inactive
- Potency [5]: inactive
- outcome [6]: inactive
- activation [7]: -0.675% (inactive)
- Potency [8]: inactive
- max response [9]: -15.1% (inactive)

SMILES: Oc1ccc(O)c2c(O)cccc12
- Potency [1]: > 92 µM (inactive)
- activity change, negative = cytotoxicity [2]: -29% (inactive)
- Potency [3]: inactive
- Potency [4]: inactive
- caspase-3 activation [10]: 18% (inactive)
- Potency [5]: inactive
- Potency [11]: inactive
- outcome [6]: inactive
- Potency [12]: 42.2 µM (active)
- Potency [8]: 66.8 µM (active)
- outcome [13]: inactive

SMILES: CC(C)S
- activity change, negative = cytotoxicity [2]: -8.42% (inactive)
- Potency [3]: inactive
- Potency [14]: inactive
- caspase-3 activation [10]: 0.604% (inactive)
- Potency [5]: inactive
- Potency [15]: inactive
- outcome [6]: inactive
- max response [16]: -7.04%
- outcome [17]: inactive
- outcome [18]: inactive
- activation [7]: -0.169% (inactive)
- Potency [19]: inactive
- outcome [13]: inactive

SMILES: O=C(O)c1ccc([N+](=O)[O-])cc1
- Potency [1]: > 92 µM (inactive)
- activity change, negative = cytotoxicity [2]: 3.22% (inactive)
- Potency [3]: inactive
- Potency [4]: inactive
- caspase-3 activation [10]: 10.3% (inactive)
- Potency [5]: inactive
- Potency [11]: inactive
- Potency [15]: inactive
- max response [16]: 8.52%
- outcome [17]: inactive
- Potency [12]: inactive
- activation [7]: -1.53% (inactive) and -0.205% (inactive)
- Potency [8]: inactive
- Potency [19]: inactive
- max response [9]: -3.6% (inactive) and -1.43% (inactive)
- outcome [13]: inactive

SMILES: NC(=O)c1ccc([N+](=O)[O-])cc1
- Potency [1]: > 92 µM (inactive)
- activity change, negative = cytotoxicity [2]: -5.57% (inactive)
- Potency [3]: inactive
- Potency [4]: inactive
- Potency [14]: inactive
- caspase-3 activation [10]: 0.417% (inactive)
- Potency [5]: inactive
- Potency [11]: inactive
- Potency [15]: inactive
- max response [16]: 16.9%
- outcome [17]: inactive
- outcome [18]: inactive
- Potency [12]: inactive
- activation [7]: -0.545% (inactive)
- Potency [8]: inactive
- Potency [19]: inactive
- max response [9]: 4.95% (inactive)
- outcome [13]: inactive

SMILES: CC(=O)CC(=O)Nc1ccccc1
- Potency [1]: > 92 µM (inactive)
- activity change, negative = cytotoxicity [2]: -3.89% (inactive)
- Potency [14]: inactive
- caspase-3 activation [10]: -0.00159% (inactive)
- Potency [5]: inactive
- Potency [15]: inactive
- max response [16]: 18.5%
- outcome [17]: inactive
- outcome [18]: inactive
- Potency [12]: inactive
- activation [7]: -0.0343% (inactive) and 0.349% (inactive)
- Potency [19]: inactive
- max response [20]: -0.0894% (inactive) and -4.18% (inactive)
- max response [9]: 2.12% (inactive) and -0.894% (inactive)
- outcome [13]: inactive

SMILES: Cc1ccc(N)cc1[N+](=O)[O-]
- Potency [1]: > 92 µM (inactive)
- Potency [3]: inactive
- Potency [14]: inactive
- Potency [11]: inactive
- Potency [15]: inactive
- max response [16]: 35.9%
- outcome [17]: inactive
- outcome [18]: inactive
- activation [7]: 0.0603% (inactive)
- Potency [8]: inactive
- Potency [19]: inactive
- max response [9]: 4.69% (inactive)
- outcome [13]: inactive

SMILES: CC(=O)c1ccc(Cl)c(Cl)c1Cl
- activity change, negative = cytotoxicity [2]: -14.4% (inactive)
- caspase-3 activation [10]: 0.887% (inactive)
- Potency [5]: inactive
- Potency [15]: inactive
- outcome [6]: inactive
- outcome [18]: inactive
- activation [7]: -0.287% (inactive)
- Potency [19]: inactive
- max response [20]: 4.27% (inactive)
- max response [9]: 4.03% (inactive)
- outcome [13]: inactive
